# Screening data: PubChem, National Center for Advancing Translational Sciences (NCATS)
# Sampled rows, rich in hits. Any-hit rate of the full collection: about 11%.
# Sfp PPTase inh: Sfp phosphopantetheinyl transferase inhibition | Potency, µM, inactives show largest response in the series, negative = inhibition, actives largely listed as inhibitors | hit rate 3.5% among 310,000 | AID 1490 | Biochemical Sfp PPTase activity, qHTS;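 also: the enzyme is Sfp with the accession as filed and its product quenches rhodamine fluorescence; potency is read from the fitted curve at half-maximal effect; 0% = enzyme reaction without inhibitor and -100% = no enzyme wells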
#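 Sfp 15 nM + cpd, 15 min RT; start w/ rhodamine-CoA 5 uM, BHQ-2-YbbR 12.5 uM (final); 50 mM Hepes pH 7.6, 10 mM MgCl2, 0.01% NP-40, 0.01% BSA; read 525/598 nm at 0 and 30 min.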
# G9a block: G9a (human) methyltransferase inhibition; Q96KQ7; G9a H3K9 monomethylation, AlphaScreen, 2 h; Potency, µM (titrated, usually from 102 µM), for inactives: at the top dose activity, negative = inhibition, actives largely listed as inhibitors; hit rate 8.8% among 350,000; also: potency is read from the fitted curve at half-maximal effect; nearly all actives have a fitted effect of over 75% in size
# Target sequence (Q96KQ7 913-1193 limits assumed): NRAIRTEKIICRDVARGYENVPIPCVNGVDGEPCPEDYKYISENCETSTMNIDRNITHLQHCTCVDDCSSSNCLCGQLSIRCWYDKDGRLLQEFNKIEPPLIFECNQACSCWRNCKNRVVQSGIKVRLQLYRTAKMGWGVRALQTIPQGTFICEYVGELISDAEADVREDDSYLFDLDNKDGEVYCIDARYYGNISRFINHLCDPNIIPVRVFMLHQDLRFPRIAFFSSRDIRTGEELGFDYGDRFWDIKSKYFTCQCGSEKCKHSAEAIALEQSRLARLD
#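 Enzyme 20 nM + cpd, 15 min RT; add b-H3K9 pep 500 nM / SAM 20 uM; 2 h RT; anti-H3K9me1 Ab 0.5 ug/mL + SA donor / anti-rabbit acceptor beads 20 ug/mL each, 10 min; AlphaScreen read.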
# Coupling enz: inhibits coupling enzyme system, counter-screen for aldolase hits | activity change, negative = inhibition, % at 58.2 µM, hits read low | hit rate 0.67% among 290,000 | coupling enzyme system counterscreen, AmpLite Red fluorescence; in the data active = activity change below about -30%
#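 Fluorescence at 525 nm excitation and 598 nm emission measured inhibition of the coupled detection system without aldolase. Compounds (at 57.5 uM final) were preincubated 10 min at room temperature with coupling enzyme reagent before a 20 min substrate/AmpLite Red step.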
# Tau FP inhib: inhibitors of human tau fibril formation; P10636; K18 P301L tau heparin fibrillization, Alexa594 FP, 6 h; Potency, µM (titrated, usually from 57.7 µM), for inactives: at the highest dose activity, negative = inhibition, hits mostly inhibitors; hit rate 0.39% among 280,000; AID 1468; also: potency is read from the fitted curve at half-maximal effect; nearly all actives have a fitted effect of over 55% in size
# Target sequence (P10636 561-689 P618L limits assumed): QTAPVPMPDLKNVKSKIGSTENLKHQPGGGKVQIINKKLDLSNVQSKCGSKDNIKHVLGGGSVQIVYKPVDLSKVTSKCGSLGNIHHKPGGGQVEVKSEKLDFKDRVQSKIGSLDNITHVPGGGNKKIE
#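 Human tau K18 […] P301L fragment, 15 uM unlabeled plus 0.24 uM Alexa 594-labeled tau (final), with compound and 20 uM heparin in 100 mM sodium acetate pH 7; 6 hr at 37 C, then Alexa 594 FP read.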
# Tau fluor counter: counter-screen for tau fibril formation inhibitors | tau K18 P301L Alexa594 fluorescence, heparin fibrillization | Potency, µM (highest dose often 57.7 µM), for the others: at the highest dose activity change, negative = decrease | hit rate 0.93% among 280,000; also: potency is read from the fitted curve at half-maximal effect; nearly all actives have a fitted effect of over 55% in size
#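 Human tau K18 P301L (15 uM unlabeled, 0.24 uM Alexa 594-labeled) in 100 mM sodium acetate pH 7 with 20 uM heparin, 6 hr at 37 C. ThT 30 uM added, 1 hr ambient; Alexa 594 FP and total fluorescence read at 555/632 nm.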
# Tau fibril ThT: blocks human tau fibril formation measured by thioflavin T; P10636; recombinant tau K18 P301L, heparin-induced fibrillization, ThT fluorescence; Potency, µM (top dose mostly 57.4 µM), for the others: top-dose activity, negative = inhibition, most hits filed as inhibitors; hit rate 2.1% among 270,000; AID 1460; also: potency is read from the fitted curve at half-maximal effect; nearly all actives have a fitted effect of over 55% in size
#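 ThT emission at 510 nm, taken 1 hr after adding 30 uM dye, quantifies aggregates formed when 20 uM heparin acts on human tau K18 P301L for 6 hr at 37 C.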
# The depositor's hits bear a star; ? = inconclusive; / = not tested or not shown; [ ] = dose if it differs, or a comment. Unless noted, calls follow the shape of the dose curve; as a rule, active = well fitted curve in the direction sought with a large enough effect; inconclusive = small, poorly fitted or top-dose-only effect, or another doubt; inactive = no such curve, though single readings can be large; an effect the other way counts as inactive or inconclusive. Unless noted, % is scaled to controls: 0 for no effect and ±100 for the full control effect.
SMILES,Sfp PPTase inh,G9a block,Coupling enz,Tau FP inhib,Tau fluor counter,Tau fibril ThT
CCCCn1c(=O)c2[nH]c(C34CC5CC(CC3C5)C4)nc2n(CCCO)c1=O,-2%,27%[59 µM],6,?,-6%,-3%
CCc1cccc(NC(=O)CSc2ncc3c(n2)-c2ccccc2N(CC)S3(=O)=O)c1,/,-7%[59 µM],/,?,?,-13%
N=c1c2c(-c3ccccc3)c(-c3ccccc3)n(Cc3ccco3)c2ncn1Cc1ccco1,35µM*,?,4,-2%,-5%,?
Cc1ccc(S(=O)(=O)c2cc3c(=O)n4ccccc4nc3n(Cc3ccco3)c2=N)cc1C,79µM*,?,3,-3%,-18%,?
CCc1cc2c(cc3c(=O)n(CC(=O)NCCCN4CCCCCC4)nc(CC)n32)s1,0%,50µM*,/,/,/,/
CCN(C(=O)c1cnc(NC(C)C)cc1C(F)(F)F)c1ccc(Cl)cc1Cl,12%,2%,-3,4%,-6%,-3%
O=C(N/N=C/c1ccc([N+](=O)[O-])o1)C(O)c1ccccc1 (stereo unspecified),6%,-4%,0,0%,-7%,/
Oc1csc(Cc2nc(-c3ccc4ccccc4c3)cs2)n1,-9%,39%[12.7 µM],0,4%,13µM*[quencher],3.5µM*
O=C(N/N=C/c1ccc(-c2ccc([N+](=O)[O-])cc2)o1)C(O)c1ccccc1 (stereo unspecified),-7%,?,2,6%,?,16µM*
COc1cc(/C=C2\SC(c3ccc(C)cc3)=NC2=O)ccc1O,22µM*,11µM*,-1,?,?,14µM*
Cc1ccc(CC(=O)Nc2ccc(C(=O)N3CCOCC3)cc2)cc1,-8%,18µM*,/,/,/,/
O=[N+]([O-])c1cc(/C=N\Nc2nccs2)ccc1O,14µM*,-6%[2.33 µM],0,?,14µM*[quencher],13µM*
CCCS(=O)(=O)N1CC(=O)N(c2cccc(F)c2)C(C)(C(=O)NC2CCCCCC2)C1 (stereo unspecified),/,7%[59 µM],/,-6%,-6%,5%
Cc1ccc(S(=O)(=O)c2nc(-c3ccccc3Cl)oc2N2CCCCCC2)cc1,/,7.1µM*,/,3%,-13%,-7%
C=CCNC(=O)COc1c(C)ccc(C)c1C,8%,0%,2,-9%,-2%,1%
CCN(CC)S(=O)(=O)c1ccc(NN=C2CCN(C(C)C)CC2)c([N+](=O)[O-])c1,0%,45µM*,3,5%,-13%,-11%
CCOc1ccc(S(=O)(=O)N/N=C(\C)Cc2ccc(OC)cc2)cc1,10%,40µM*,4,-5%,-8%,1%
CCn1c(CCc2ccccc2)n[nH]c1=S,-8%,27%[0.501 µM],0,-8%,-13%,-6%
Cc1ccc(-c2nc(C=Nc3cccc(C)c3)c(O)o2)cc1,-12%,-36%,1,-10%,-28%,?
CN(C)S(=O)(=O)c1ccc2c(c1)c(=O)c(C(=O)NCCCN1CCCCCC1)cn2C,-11%,45µM*,1,-3%,-11%,-15%
CCc1ccc(NC(=O)CSc2nc(-c3cccc(OC)c3)nc3c2Cc2c(CO)cnc(C)c2O3)cc1,/,-22%[59 µM],/,3%,-4%,5%
CN(C)c1ccc(-c2nc(-c3cccs3)c(-c3cccs3)[nH]2)cc1,/,8.9µM*,/,-1%,10µM*[quencher],?
CCc1ccccc1NC(=O)CN1C(=O)c2ccccc2Sc2ncccc21,/,-22%[59 µM],/,3%,-2%,?
O=C(CN1C(=O)CSc2ccc(S(=O)(=O)N3CCOCC3)cc21)NCc1cccnc1,16%,-1%,2,5%,5%,3%
COc1ccccc1N(C)S(=O)(=O)c1ccc(C(=O)NNC(=O)c2ccccc2O)cc1,/,3%,/,/,/,/
SMILES,Sfp PPTase inh,G9a block,Coupling enz,Tau FP inhib,Tau fluor counter,Tau fibril ThT
COc1ccc(-c2ccccc2C2C3C=CCCC3(C)C(=O)N2Cc2ccccc2)cc1 (stereo unspecified),-29%,/,1,/,/,/
N#C/C(=C\c1cccnc1)c1nc2c(s1)CCCC2,10%,42%,0,5%,-1%,-17%
CCOC(=O)c1cccc(NC(=O)N2CC(CC)Oc3ccccc32)c1 (stereo unspecified),/,-35%[59 µM],/,-9%,-2%,-5%
COc1ccccc1NC(=O)C1=C(C)Nc2nc(SC)nn2C1c1ccccc1Cl (stereo unspecified),/,-2%[59 µM],/,-9%,-27%,?
CCCCCC(=O)Nc1ccccc1N1CCN(c2ccccc2)CC1,-15%,-7%[59 µM],-3,9%,-10%,-16%
CC1CC(N(C(=O)c2ccc(Cl)cc2)c2ccccc2)c2ccccc2N1C(=O)c1ccco1 (stereo unspecified),2%,45µM*,2,-5%,-16%,?
CCCOc1ccc(-c2cccc(NS(=O)(=O)c3cc(OC)ccc3OC)c2)nn1,/,7.9µM*,/,-8%,-18%,-5%
C[C@@H]1CN(Cc2nc(-c3ccc(Cl)cc3)no2)C[C@H](C)O1,-1%,/,-1,5%,-5%,-10%
CCCCOc1cccc(C(=O)Nc2sc3c(c2C(=O)OCC)CCCC3)c1,/,23%[59 µM],/,?,-6%,-2%
O=C(N/N=C/c1cccc(Oc2ccc([N+](=O)[O-])cc2[N+](=O)[O-])c1)c1cncc(Br)c1,?,-22%,-25,4%,8.9µM*[quencher],?
COC(=O)c1c(NC(=O)C2CC=CCC2C(=O)O)sc(C(N)=O)c1C (stereo unspecified),-23%,18µM*,10,?,-19%,?
Cc1ccc(CN2CCN(/N=C/c3sccc3C)CC2)c(C)c1,-15%,45µM*,2,-2%,-16%,-17%
CC(C)C1CC(CCNCc2ccc(N(C)C)cc2)(c2ccccc2)CCO1 (stereo unspecified),4%,35µM*,0,2%,-20%,-18%
O=C(N/N=C1/C[C@@H](O)[C@@H](O)[C@@H]2[C@@H]3C(=O)N(Cc4ccccc4)C(=O)[C@H]3CC[C@H]12)OCc1ccccc1,13%,/,6,-3%[11.6 µM],-7%[11.6 µM],-7%[11.5 µM]
Nc1ccccc1C(=O)C[C@@H](N)C(=O)O,1%,30%[59 µM],/,-4%,-14%,-10%
CCC(C(=O)OCC(=O)Nc1cc(Cl)cc(Cl)c1)c1ccccc1 (stereo unspecified),27%,99%[59 µM],2,32µM*,?,-6%
COc1ccc(NC2=C(C(C)=O)C(c3ccc(OC)cc3)C(C(C)=O)C(C)(O)C2)cc1 (stereo unspecified),7%,?,0,4%,3%,4%
Cn1c2ccccc2c2cc(C(=O)N3CCOCC3)sc21,45µM*,?,0,-7%,-9%,?
CCOC(=O)c1c(NC(=O)Nc2ccccc2)sc(C)c1C,-9%,40µM*,-5,-13%,?,-17%
COC(=O)C1=C(C(=O)OC)C(c2cc(Br)ccc2O)c2sc(=O)[nH]c2S1 (stereo unspecified),20µM*,3.2µM*,-4,-13%,?,28µM*
Cc1c(C(=O)c2ccc(F)cc2)c2ccccn2c1CCc1ccccn1,-27%,45µM*,-9,7%,-14%,-18%
